# Experimental data: the supplement of paper PMC8728848
# The full list was thinned out, with the strongest signals kept by preference.
# Legend:
# Assay in all cases: glycan array binding signal (z-score within array); higher = stronger binding
# Conditions in all cases: glycan notation: IUPAC condensed, linker removed
# [1] = target: Fuc(a1-2)Gal(b1-4)GlcNAc(b1-6)GalNAc
# Outline: (§1)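 Negative Z-scores can be read as non-binding. The Z-score is calculated within each array and then averaged across arrays of one protein sequence at different concentrations or buffers and across linkers. Arrays, 3228 in all, were curated from the Consortium for Functional Glycomics database and kept only where the protein sequence was available.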
# [2] = target: Fuc(a1-2)[Gal(a1-3)]Gal(b1-4)GlcNAc(b1-3)GalNAc
# Outline: as §1
# [3] = target: Fuc(a1-2)[GalNAc(a1-3)]Gal(b1-4)GlcNAc(b1-6)GalNAc
# Outline: as §1
# [4] = target: Fuc(a1-2)[GalNAc(b1-3)]Gal
# Outline: as §1
# [5] = target: Fuc(a1-3)[GalNAc(b1-4)]GlcNAc6S
# Outline: as §1
# Gal(a1-3)Gal(b1-4)GlcNAc = target: Gal(a1-3)Gal(b1-4)GlcNAc
# Outline: as §1
# [6] = target: Gal(a1-3)Gal(b1-4)GlcNAc(b1-6)GalNAc
# Outline: as §1
# [7] = target: Gal(b1-3)GlcNAc(b1-3)Gal(b1-4)[Fuc(a1-3)]GlcNAc(b1-6)[Gal(b1-3)GlcNAc(b1-3)]Gal(b1-4)Glc
# Outline: as §1
# [8] = target: Gal(b1-4)GlcNAc(b1-3)Gal(b1-3)GalNAc
# Outline: as §1
# [9] = target: Gal(b1-4)GlcNAc(b1-3)Gal(b1-4)GlcNAc(b1-3)Gal(b1-4)GlcNAc(b1-3)Gal(b1-4)GlcNAc(b1-2)Man(a1-3)[Gal(b1-4)GlcNAc(b1-3)Gal(b1-4)GlcNAc(b1-3)Gal(b1-4)GlcNAc(b1-3)Gal(b1-4)GlcNAc(b1-2)Man(a1-6)]Man(b1-4)GlcNAc(b1-4)[Fuc(a1-6)]GlcNAc
# Outline: as §1
# [10] = target: Gal(b1-4)GlcNAc(b1-3)Gal(b1-4)GlcNAc(b1-3)Gal(b1-4)GlcNAc(b1-3)Gal(b1-4)GlcNAc(b1-3)Gal(b1-4)GlcNAc(b1-3)Gal(b1-4)GlcNAc(b1-2)Man(a1-3)[Gal(b1-4)GlcNAc(b1-3)Gal(b1-4)GlcNAc(b1-3)Gal(b1-4)GlcNAc(b1-3)Gal(b1-4)GlcNAc(b1-3)Gal(b1-4)GlcNAc(b1-3)Gal(b1-4)GlcNAc(b1-2)Man(a1-6)]Man(b1-4)GlcNAc(b1-4)GlcNAc
# Outline: as §1
# [11] = target: Gal(b1-4)GlcNAc(b1-3)Gal(b1-4)[Fuc(a1-3)]GlcNAc(b1-3)Gal(b1-4)[Fuc(a1-3)]GlcNAc
# Outline: as §1
# [12] = target: Gal(b1-4)GlcNAc(b1-3)[Gal(b1-4)GlcNAc(b1-6)]Gal(b1-4)GlcNAc
# Outline: as §1
# [13] = target: Gal3S(b1-4)[Fuc(a1-3)]Glc6S
# Outline: as §1
# [14] = target: Gal3S(b1-4)[Fuc(a1-3)]GlcNAc6S
# Outline: as §1
# GalNAc(a1-3)Gal = target: GalNAc(a1-3)Gal
# Outline: as §1
# GalNAc(b1-3)Gal = target: GalNAc(b1-3)Gal
# Outline: as §1
# [15] = target: GalNAc(b1-3)Gal(a1-4)Gal(b1-4)GlcNAc(b1-3)Gal(b1-4)Glc
# Outline: as §1
# [16] = target: GalNAc(b1-3)Gal(a1-6)Gal(b1-4)Glc
# Outline: as §1
# GalNAc(b1-4)GlcNAc6S = target: GalNAc(b1-4)GlcNAc6S
# Outline: as §1
# GalNAc4S6S(b1-4)GlcNAc = target: GalNAc4S6S(b1-4)GlcNAc
# Outline: as §1
# [17] = target: Glc(a1-6)Glc(a1-6)Glc(a1-6)Glc
# Outline: as §1
# [18] = target: GlcNAc(a1-4)Gal(b1-4)GlcNAc(b1-3)Gal(b1-4)Glc
# Outline: as §1
# [19] = target: GlcNAc(b1-3)Gal(b1-4)GlcNAc(b1-3)Gal(b1-4)GlcNAc(b1-3)Gal(b1-4)GlcNAc(b1-3)Gal(b1-4)GlcNAc(b1-2)[GlcNAc(b1-3)Gal(b1-4)GlcNAc(b1-3)Gal(b1-4)GlcNAc(b1-3)Gal(b1-4)GlcNAc(b1-3)Gal(b1-4)GlcNAc(b1-6)]Man(a1-6)[GlcNAc(b1-3)Gal(b1-4)GlcNAc(b1-3)Gal(b1-4)GlcNAc(b1-3)Gal(b1-4)GlcNAc(b1-3)Gal(b1-4)GlcNAc(b1-2)Man(a1-3)]Man(b1-4)GlcNAc(b1-4)[Fuc(a1-6)]GlcNAc
# Outline: as §1
# [20] = target: GlcNAc(b1-3)Gal(b1-4)GlcNAc(b1-6)[GlcNAc(b1-3)Gal(b1-3)]GalNAc
# Outline: as §1
# GlcNAc(b1-3)GalNAc = target: GlcNAc(b1-3)GalNAc
# Outline: as §1
# [21] = target: GlcNAc(b1-3)[GlcNAc(b1-6)]GalNAc
# Outline: as §1
# GlcNAc(b1-6)GalNAc = target: GlcNAc(b1-6)GalNAc
# Outline: as §1
# [22] = target: Kdn(a2-3)Gal(b1-4)[Fuc(a1-3)]GlcNAc
# Outline: as §1
# Man(a1-6)Man = target: Man(a1-6)Man
# Outline: as §1
binder,measurement,setting,value
Cohesin-hDCIR (Homo sapiens) (protein) LDDLDAVRIKVDTVNAKPGDTVRIPVRFSGIPSKGIANCDFVYSYDPNVLEIIEIEPGDIIVDPNPDKSFDTAVYPDRKIIVFLFAEDSGTGAYAITKDGVFATIVAKVKEGAPNGLSVIKFVEVGGFANNDLVEQKTQFFDGGANVGDTTEPATPTTPVTTPTTTDDLDAASQKYSQLLEKKTTKELVHTTLECVKKNMPVEETAWSCCPKNWKSFSSNCYFISTESASWQDSEKDCARMEAHLLVINTQEEQDFIFQNLQEESAYFVGLSDPEGQRHWQWVDQTPYNESSTFWHPREPSDPNERCVVLNFRKSPKRWGWNDVNCLGPQRSVCEMMKIHLHHHHHH,glycan array binding signal (z-score),[1],5.99
same,glycan array binding signal (z-score),[2],-0.635
same,glycan array binding signal (z-score),[3],5.33
same,glycan array binding signal (z-score),[4],3.31
same,glycan array binding signal (z-score),[5],0.081
same,glycan array binding signal (z-score),Gal(a1-3)Gal(b1-4)GlcNAc,-0.455
same,glycan array binding signal (z-score),[6],5.08
same,glycan array binding signal (z-score),[7],-0.655
same,glycan array binding signal (z-score),[8],-0.458
same,glycan array binding signal (z-score),[9],2.82
same,glycan array binding signal (z-score),[10],-0.417
same,glycan array binding signal (z-score),[11],-0.584
same,glycan array binding signal (z-score),[12],-0.335
same,glycan array binding signal (z-score),[13],-0.343
same,glycan array binding signal (z-score),[14],3.25
same,glycan array binding signal (z-score),GalNAc(a1-3)Gal,1.17
same,glycan array binding signal (z-score),GalNAc(b1-3)Gal,3.75
same,glycan array binding signal (z-score),[15],4.3
same,glycan array binding signal (z-score),[16],5.47
same,glycan array binding signal (z-score),GalNAc(b1-4)GlcNAc6S,0.86
same,glycan array binding signal (z-score),GalNAc4S6S(b1-4)GlcNAc,-0.659
same,glycan array binding signal (z-score),[17],-0.038
same,glycan array binding signal (z-score),[18],-0.696
same,glycan array binding signal (z-score),[19],-0.597
same,glycan array binding signal (z-score),[20],-0.546
same,glycan array binding signal (z-score),GlcNAc(b1-3)GalNAc,-0.415
same,glycan array binding signal (z-score),[21],-0.401
same,glycan array binding signal (z-score),GlcNAc(b1-6)GalNAc,4.02
same,glycan array binding signal (z-score),[22],-0.218
same,glycan array binding signal (z-score),Man(a1-6)Man,3.2
